From PubChem BioAssay AID1159580 (chemical genetic matrix, 2015)
In all, about 5,500 compounds went through this assay and about 2,000 (36%) were called active. Not shown: some 18% with an inconclusive outcome. Rule as the data show it: active = normalized growth mostly below about 0.91 (no sharp cut-off); inconclusive = no clear call, values can overlap the other calls; inactive = mostly above about 0.92. Some of the results follow.

Assay: chemical genetic growth profiling, strain panel (AID 1159580);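 also: tested at 20 µM; growth read once vehicle control cultures reached saturation at 30 °C; 1 = growth at the plate median or of vehicle wells; lower values mean less growth of the strain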
Conditions: growth OD

Measured: normalized growth

CCCCCCCCCCCCCC(=O)OC1C(C)C2(O)C(C=C(CO)CC3(O)C(=O)C(C)=CC32)C2C(C)(C)C12OC(C)=O (centres undefined)
inactive: S. cerevisiae deletion strains, locus YJR043C, strain POL32, active compounds read low 1.03 | S. cerevisiae deletion strains, locus YJR075W, strain HOC1, active compounds read low 1 | S. cerevisiae deletion strains, locus YKL009W, strain mrt4, active compounds read low 0.973 | S. cerevisiae deletion strains, locus YKL068W, active compounds read low 1.01 | S. cerevisiae deletion strains, locus YKL085W, strain MDH1 (second series), active compounds read low 0.966 | S. cerevisiae deletion strains, locus YKL085W, strain MDH1, active compounds read low 0.966 | S. cerevisiae deletion strains, locus YKL160W, strain elf1, active compounds read low 1 | S. cerevisiae deletion strains, locus YKL190W, strain CNB1, active compounds read low 1.02 | S. cerevisiae deletion strains, locus YKR001C, strain vps1, active compounds read low 0.981 | S. cerevisiae deletion strains, locus YKR026C, strain gcn3, active compounds read low 0.964 | S. cerevisiae deletion strains, locus YKR091W, strain srl3, active compounds read low 0.979 | S. cerevisiae deletion strains, locus YLL001W, strain dnm1, active compounds read low 0.991 | S. cerevisiae deletion strains, locus YLL026W, active compounds read low 0.988 | S. cerevisiae deletion strains, locus YLL041C, strain sdh2, active compounds read low 0.984 | S. cerevisiae deletion strains, locus YLR027C, strain aat2, active compounds read low 0.992 | S. cerevisiae deletion strains, locus YLR039C, strain RIC1, active compounds read low 1.06 | S. cerevisiae deletion strains, locus YLR058C, strain SHM2, active compounds read low 0.996 | S. cerevisiae deletion strains, locus YLR102C, strain apc9, active compounds read low 0.998 | S. cerevisiae deletion strains, locus YLR221C, strain rsa3, active compounds read low 0.972 | S. cerevisiae deletion strains, locus YLR258W, strain gsy2, active compounds read low 0.988 | S. cerevisiae deletion strains, locus YLR262C, strain YPT6 (second series), active compounds read low 0.993 | S. cerevisiae deletion strains, locus YLR262C, strain YPT6, active compounds read low 0.988 | S. cerevisiae deletion strains, locus YLR268W, strain sec22, active compounds read low 1.01 | S. cerevisiae deletion strains, locus YLR320W, strain mms22, active compounds read low 0.974 | S. cerevisiae deletion strains, locus YLR330W, strain CHS5, active compounds read low 0.997 | S. cerevisiae deletion strains, locus YLR342W, strain FKS1 (second series), active compounds read low 1.03 | S. cerevisiae deletion strains, locus YLR342W, strain FKS1, active compounds read low 0.982 | S. cerevisiae deletion strains, locus YLR357W, strain rsc2, active compounds read low 0.954 | S. cerevisiae deletion strains, locus YLR370C, strain arc18, active compounds read low 0.988 | S. cerevisiae deletion strains, locus YLR371W, strain rom2, active compounds read low 0.994 | S. cerevisiae deletion strains, locus YLR384C, strain iki3, active compounds read low 0.99 | S. cerevisiae deletion strains, locus YLR418C, strain cdc73, active compounds read low 0.973 | S. cerevisiae deletion strains, locus YML016C, strain PPZ1, active compounds read low 1.03 | S. cerevisiae deletion strains, locus YML032C, strain rad52, active compounds read low 0.976 | S. cerevisiae deletion strains, locus YML120C, strain ndi1, active compounds read low 0.983 | S. cerevisiae deletion strains, locus YML124C, strain tub3, active compounds read low 0.998 | S. cerevisiae deletion strains, locus YMR058W, strain fet3, active compounds read low 0.983 | S. cerevisiae deletion strains, locus YMR078C, strain ctf18, active compounds read low 0.991 | S. cerevisiae deletion strains, locus YMR125W, strain sto1, active compounds read low 0.993 | S. cerevisiae deletion strains, locus YMR129W, active compounds read low 0.976 | S. cerevisiae deletion strains, locus YMR205C, strain PFK2, active compounds read low 0.926 | S. cerevisiae deletion strains, locus YMR223W, strain ubp8, active compounds read low 0.971 | S. cerevisiae deletion strains, locus YMR231W, strain pep5, active compounds read low 0.986 | S. cerevisiae deletion strains, locus YMR263W, strain SAP30, active compounds read low 1 | S. cerevisiae deletion strains, locus YMR307W, strain GAS1, active compounds read low 0.922 | S. cerevisiae deletion strains, locus YNL067W, strain RPL9B, active compounds read low 1.01 | S. cerevisiae deletion strains, locus YNL071W, strain lat1, active compounds read low 0.991 | S. cerevisiae deletion strains, locus YNL128W, strain TEP1, active compounds read low 1.01 | S. cerevisiae deletion strains, locus YNL153C, strain GIM3, active compounds read low 0.999 | S. cerevisiae deletion strains, locus YNL209W, strain ssb2, active compounds read low 0.99 | S. cerevisiae deletion strains, locus YNL233W, strain BNI4, active compounds read low 1 | S. cerevisiae deletion strains, locus YNL248C, strain rpa49, active compounds read low 0.995 | S. cerevisiae deletion strains, locus YNL250W, strain rad50, active compounds read low 0.981 | S. cerevisiae deletion strains, locus YNL271C, strain bni1, active compounds read low 1 | S. cerevisiae deletion strains, locus YNL298W, strain CLA4, active compounds read low 0.976 | S. cerevisiae deletion strains, locus YNL307C, strain MCK1, active compounds read low 0.99 | S. cerevisiae deletion strains, locus YNL322C, strain KRE1 (second series), active compounds read low 0.978 | S. cerevisiae deletion strains, locus YNL322C, strain KRE1, active compounds read low 0.997 | S. cerevisiae deletion strains, locus YNR049C, strain mso1, active compounds read low 0.981 | S. cerevisiae deletion strains, locus YNR052C, strain pop2, active compounds read low 0.995 | S. cerevisiae deletion strains, locus YOL006C, strain TOP1, active compounds read low 1.03 | S. cerevisiae deletion strains, locus YOL012C, strain htz1 0.932 | S. cerevisiae deletion strains, locus YOL147C, strain pex11, active compounds read low 0.99 | S. cerevisiae deletion strains, locus YOR001W, strain rrp6, active compounds read low 1.01 | S. cerevisiae deletion strains, locus YOR061W, strain CKA2, active compounds read low 1.02 | S. cerevisiae deletion strains, locus YOR069W, strain VPS5, active compounds read low 1.02 | S. cerevisiae deletion strains, locus YOR070C, strain gyp1, active compounds read low 0.987 | S. cerevisiae deletion strains, locus YOR080W, strain dia2, active compounds read low 0.977 | S. cerevisiae deletion strains, locus YOR083W, strain WHI5, active compounds read low 1.01 | S. cerevisiae deletion strains, locus YOR106W, strain vam3, active compounds read low 0.999 | S. cerevisiae deletion strains, locus YOR136W, strain idh2, active compounds read low 0.981 | S. cerevisiae deletion strains, locus YOR144C, strain elg1, active compounds read low 1 | S. cerevisiae deletion strains, locus YOR184W, strain ser1, active compounds read low 0.979 | S. cerevisiae deletion strains, locus YOR265W, strain rbl2, active compounds read low 0.997 | S. cerevisiae deletion strains, locus YOR270C, strain vph1, active compounds read low 0.948 | S. cerevisiae deletion strains, locus YOR290C, strain snf2, active compounds read low 0.947 | S. cerevisiae deletion strains, locus YOR316C, strain cot1, active compounds read low 0.994 | S. cerevisiae deletion strains, locus YPL051W, strain arl3, active compounds read low 1.02 | S. cerevisiae deletion strains, locus YPL055C, strain LGE1, active compounds read low 1.02 | S. cerevisiae deletion strains, locus YPL078C, strain atp4, active compounds read low 0.989 | S. cerevisiae deletion strains, locus YPL106C, strain sse1, active compounds read low 0.985 | S. cerevisiae deletion strains, locus YPL240C, strain hsp82, active compounds read low 0.961 | S. cerevisiae deletion strains, locus YPL241C, strain CIN2, active compounds read low 0.972 | S. cerevisiae deletion strains, locus YPR119W, strain clb2, active compounds read low 0.993 | S. cerevisiae deletion strains, locus YPR141C, strain kar3, active compounds read low 0.986 | S. cerevisiae deletion strains, locus YPR163C, strain tif3, active compounds read low 0.998 | S. cerevisiae deletion strains, locus YPR167C, strain met16, active compounds read low 1 | S. cerevisiae deletion strains, strain wtn01, active compounds read low 1.01 | S. cerevisiae strains, strain wild type, active compounds read low 1.04
